Format in all cases: functional
For assay [1], the target named is Solute carrier family 2, facilitated glucose transporter member 1 (Homo sapiens) (UniProt P11166). The assay can be described thus: ST_JUDE_LEISH: Cytotoxicity at 2uM final concentration against transgenic Leishmania Mexicana promastigotes LmGLUT1 that are glucose transport deficient and complemented with the human glucose transporter GLUT1. Activity is measured by DNA content using SYBR green in vitro.

Assay [2] concerns the target Hexose transporter 1 (Plasmodium falciparum) (UniProt O97467). As to the kind of experiment: ST_JUDE_LEISH: Cytotoxicity at 2uM final concentration against transgenic Leishmania Mexicana promastigotes LmPfHT that are glucose transport deficient and complemented with the Plasmodium falciparum hexose transporter. Activity is measured by DNA content using SYBR green in vitro.

Assay [3] deals with Glucose transporter (Leishmania mexicana) (UniProt O61059). As to the kind of experiment: ST_JUDE_LEISH: Cytotoxicity at 2uM final concentration against transgenic Leishmania Mexicana promastigotes LmGT2 that are glucose transport deficient and complemented with the L. Mexicana glucose transporter 2. Activity is measured by DNA content using SYBR green in vitro.

Sequence of Solute carrier family 2, facilitated glucose transporter member 1 (Homo sapiens) (P11166 whole entry): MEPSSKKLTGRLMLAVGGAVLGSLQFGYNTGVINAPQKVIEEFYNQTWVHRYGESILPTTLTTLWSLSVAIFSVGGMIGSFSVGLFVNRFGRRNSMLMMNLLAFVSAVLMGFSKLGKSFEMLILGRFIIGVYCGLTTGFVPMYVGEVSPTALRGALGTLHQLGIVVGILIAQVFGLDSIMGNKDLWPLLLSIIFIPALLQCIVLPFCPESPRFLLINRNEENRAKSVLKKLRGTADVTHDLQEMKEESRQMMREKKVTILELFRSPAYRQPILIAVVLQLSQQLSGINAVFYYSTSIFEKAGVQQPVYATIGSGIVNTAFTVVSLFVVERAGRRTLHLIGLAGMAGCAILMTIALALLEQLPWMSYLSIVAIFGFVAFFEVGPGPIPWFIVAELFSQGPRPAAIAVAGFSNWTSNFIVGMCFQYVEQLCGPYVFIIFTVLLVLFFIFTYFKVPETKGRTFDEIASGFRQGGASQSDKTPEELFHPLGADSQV

Usually inhibition stands for the change of the read-out against control, counted positive when it falls. As to `Cc1ccc(F)c(C(=O)Nc2cccc(-c3nn4ccccc4c3-c3ccnc(Nc4cccc(F)c4)n3)c2)c1F`, the inhibition in assay [1] amounted to 9.44%; in assay [2] it was 8.92%; in assay [3] it was 6.93%.

Take `CCCC(=O)Nc1ccc(OCCCN(Cc2cccc(C(F)(F)F)c2)c2ccc(C#N)c(C(F)(F)F)c2)cc1`: the inhibition in assay [1] is 2.19%; in assay [2], 2.43%; in assay [3] it was 1.64%.

`COc1cc(NC(=O)c2sc(-c3ccc(Cl)cc3)cc2NC(=O)c2cccnc2)ccc1OCCN1CCCC1`: the values for the inhibition in assay [1], in assay [2] and in assay [3] were 4.28%, 4.76% and 6.19%, respectively.

`CC[C@H](NC(=O)c1ccc(NC(=O)OC(C)(C)C)cc1)C(=O)N[C@@H](CO)C(=O)NCCCCc1ccccc1`: the inhibition in assay [1] is 1.96%; in assay [2], 1.3%; in assay [3], -0.11%.

For the compound `NCC(=O)Nc1cccc(Nc2nccc(-c3c(-c4cccc(NC(=O)c5ccccc5)c4)nn4ccccc34)n2)c1`, the inhibition in assay [1] came to 3.36%; in assay [2], 7.49%; in assay [3] it was 1.14%.

`Fc1ccc(OC2CN(c3nccc(NCc4ccccc4Cl)n3)C2)cc1`: the inhibition in assay [1] was 3.81%; in assay [2] it was 2.84%; in assay [3] it was -0.6%.

Take `O=C1CCCN1CCCNCc1cccc(-c2ccc(-c3nc4ccccc4[nH]3)s2)c1`: the values for the inhibition in assay [1], in assay [2] and in assay [3] were -0.73%, 0.07% and -0.46%, respectively.

Regarding `COc1ccc(Nc2nc(N)c3cc(OC)c(OC)cc3n2)cc1OC`, the inhibition in assay [1] amounted to 9.02%; in assay [2] it was 7.54%; in assay [3], 5.87%.

For `N=C1NC(c2ccccc2)(c2ccccc2)C(=O)N1CC=Cc1ccccc1`, the inhibition came to 7.01% in assay [1], 8.66% in assay [2] and 4.83% in assay [3].

For the compound `Cn1ncc2c3c(CCN4CCC(NCc5cc6c(cn5)OCCO6)CC4)c(Cl)cnc3ccc21`, the inhibition is 1.09% in assay [1], 1.93% in assay [2] and -0.85% in assay [3].

For the compound `O=C(Nc1cccc(CN2CCN(C(=O)c3ccccc3)CC2)c1)c1cccs1`, the values for the inhibition in assay [1], in assay [2] and in assay [3] were 4.55%, 2.87% and 3.92%, respectively.

On to `COc1ccc(C(c2ccc(N(C)C)cc2)c2ccc(N(C)C)cc2)cc1`, for which the inhibition in assay [1] stood at 95.3%; in assay [2], 94.5%; in assay [3], 84.9%.

The record behind these values is ChEMBL document CHEMBL3433997, “St. Jude Leishmania screening dataset” (2016).
